# Laboratory results as given in the supplement of paper PMC6089552.
# The campaign covered roughly 3,200 compounds. About 300 (9.4%) showed activity. This is one part of a sample in which actives are shown more often than they occur. Unmarked numbers belong to inactive results.
# System: A673/TR/shEF
# Test: cell viability (LOESS-normalised, relative to median of negative controls) (log2 ratio); higher = more viable cells (less compound effect), active = hit call of the paper (over 3 MAD below the median)
# Conditions: treatment time: 72 h
# Method in brief: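 For three days, A673/TR/shEF Ewing sarcoma cells in 384-well plates (1,500 per well) were treated with library compounds at two or more concentrations or with DMSO controls, after doxycycline had been added or withheld 24 h beforehand to induce EWS-FLI1 shRNA knockdown. Viability was read by CellTiter-Glo luminescence on an Envision reader. The data were LOESS-corrected per plate, divided by the median of negative controls and log2-transformed.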
# [1] = 0.25 µM, library screen: screen1, EWS-FLI1 expression: high (no doxycycline)
# [2] = 0.25 µM, library screen: screen1, EWS-FLI1 expression: low (doxycycline-induced shRNA knockdown)
# [3] = 2.5 µM, library screen: screen1, EWS-FLI1 expression: high (no doxycycline)
# [4] = 2.5 µM, library screen: screen1, EWS-FLI1 expression: low (doxycycline-induced shRNA knockdown)
# [5] = 0.103 µM, library screen: screen3, EWS-FLI1 expression: high (no doxycycline)
# [6] = 0.103 µM, library screen: screen3, EWS-FLI1 expression: low (doxycycline-induced shRNA knockdown)
# [7] = 0.308 µM, library screen: screen3, EWS-FLI1 expression: high (no doxycycline)
# [8] = 0.308 µM, library screen: screen3, EWS-FLI1 expression: low (doxycycline-induced shRNA knockdown)
# [9] = 0.926 µM, library screen: screen3, EWS-FLI1 expression: high (no doxycycline)
# [10] = 0.926 µM, library screen: screen3, EWS-FLI1 expression: low (doxycycline-induced shRNA knockdown)
# [11] = 2.8 µM, library screen: screen3, EWS-FLI1 expression: high (no doxycycline)
# [12] = 2.8 µM, library screen: screen3, EWS-FLI1 expression: low (doxycycline-induced shRNA knockdown)
# [13] = 8.3 µM, library screen: screen3, EWS-FLI1 expression: high (no doxycycline)
# [14] = 8.3 µM, library screen: screen3, EWS-FLI1 expression: low (doxycycline-induced shRNA knockdown)
# [15] = 25 µM, library screen: screen3, EWS-FLI1 expression: high (no doxycycline)
# [16] = 25 µM, library screen: screen3, EWS-FLI1 expression: low (doxycycline-induced shRNA knockdown)
# [17] = 0.25 µM, library screen: screen2, EWS-FLI1 expression: high (no doxycycline)
# [18] = 0.25 µM, library screen: screen2, EWS-FLI1 expression: low (doxycycline-induced shRNA knockdown)
# [19] = 2.5 µM, library screen: screen2, EWS-FLI1 expression: high (no doxycycline)
# [20] = 2.5 µM, library screen: screen2, EWS-FLI1 expression: low (doxycycline-induced shRNA knockdown)
compound,measurement,setting,value
CC(=O)Nc1ccc2c(c1)C1C=CCC1C(c1ccc(Cl)cc1Cl)N2 (stereo not given),cell viability (log2),[1],0.141
same,cell viability (log2),[2],0.199
same,cell viability (log2),[3],0.113
same,cell viability (log2),[4],0.349
CCOC(=O)c1c(C)cc(O)c(C)c1O,cell viability (log2),[1],0.117
same,cell viability (log2),[2],0.0649
same,cell viability (log2),[3],0.0865
same,cell viability (log2),[4],0.119
CS(=O)(=O)c1ccc2nc(NC(=O)c3cccc(Cl)c3)sc2c1,cell viability (log2),[1],-0.0938 (active)
same,cell viability (log2),[2],0.0657
same,cell viability (log2),[3],0.0503
same,cell viability (log2),[4],0.0275
CS(=O)(=O)c1ccc(C(=O)Nc2ccc(Cl)c(-c3ccccn3)c2)c(Cl)c1,cell viability (log2),[5],0.0228
same,cell viability (log2),[6],0.046
same,cell viability (log2),[7],0.0359
same,cell viability (log2),[8],0.0158
same,cell viability (log2),[9],0.0316
same,cell viability (log2),[10],0.0515
same,cell viability (log2),[11],0.0335
same,cell viability (log2),[12],0.0126
same,cell viability (log2),[13],0.0254
same,cell viability (log2),[14],0.0522
same,cell viability (log2),[15],0.025
same,cell viability (log2),[16],0.0484
COC(=O)C[C@H]1C(C)(C)C(=O)[C@@H]2C[C@@]3(O)C4=CC(=O)O[C@@H](c5ccoc5)[C@]4(C)CCC3[C@@]1(C)C2=O (stereo not given in full),cell viability (log2),[1],0.0813
same,cell viability (log2),[2],0.00839
same,cell viability (log2),[3],0.172
same,cell viability (log2),[4],0.118
COc1ccccc1C1NC(=S)NC(C)=C1C(=O)Nc1ccccc1Cl (stereo not given),cell viability (log2),[1],0.153
same,cell viability (log2),[2],0.0944
same,cell viability (log2),[3],0.107
same,cell viability (log2),[4],0.0425
Cc1cc(=O)c2c(O)cc(O)c(C)c2o1,cell viability (log2),[1],0.111
same,cell viability (log2),[2],0.0695
same,cell viability (log2),[3],0.0905
same,cell viability (log2),[4],0.0937
COc1ccc(-c2nc3ccc(C4=NNC(=O)CC4C)cc3[nH]2)cc1 (stereo not given),cell viability (log2),[5],-0.0122
same,cell viability (log2),[6],0.0487
same,cell viability (log2),[7],-0.0245
same,cell viability (log2),[8],-0.0302
same,cell viability (log2),[9],-0.00296
same,cell viability (log2),[10],-0.0241
same,cell viability (log2),[11],0.0147
same,cell viability (log2),[12],-0.00868
same,cell viability (log2),[13],-0.0247
same,cell viability (log2),[14],0.0168
same,cell viability (log2),[15],-0.172
same,cell viability (log2),[16],-0.00571
O=C(/C=C/c1cccc(S(=O)(=O)Nc2ccccc2)c1)NO,cell viability (log2),[5],0.0161
same,cell viability (log2),[6],0.0578
same,cell viability (log2),[7],0.00773
same,cell viability (log2),[8],0.0247
same,cell viability (log2),[9],-0.074
same,cell viability (log2),[10],-0.000337
same,cell viability (log2),[11],-0.399 (active)
same,cell viability (log2),[12],-0.113 (active)
same,cell viability (log2),[13],-1.47 (active)
same,cell viability (log2),[14],-0.52 (active)
same,cell viability (log2),[15],-4.33 (active)
same,cell viability (log2),[16],-2.11 (active)
O=C(/C=C/c1ccccc1)c1c(O)cc(O)cc1O,cell viability (log2),[1],0.0431
same,cell viability (log2),[2],0.0419
same,cell viability (log2),[3],0.0216
same,cell viability (log2),[4],-0.0857
O=C(C=Cc1ccccc1)c1ccccc1O,cell viability (log2),[1],0.0713
same,cell viability (log2),[2],0.0789
same,cell viability (log2),[3],0.0334
same,cell viability (log2),[4],0.11
O=S(=O)(c1ccc(Br)c2ccccc12)n1ccnc1,cell viability (log2),[1],0.091
same,cell viability (log2),[2],0.0921
same,cell viability (log2),[3],0.103
same,cell viability (log2),[4],0.117
Cc1ccc(NC(=O)c2ccc(OC3CSC3)cc2)cc1,cell viability (log2),[1],-0.0477
same,cell viability (log2),[2],-0.0107
same,cell viability (log2),[3],0.0585
same,cell viability (log2),[4],0.076
CCOc1cc(C(=O)Nc2ccc([N+](=O)[O-])cc2)cc(OCC)c1OCC,cell viability (log2),[1],0.054
same,cell viability (log2),[2],0.0461
same,cell viability (log2),[3],0.0696
same,cell viability (log2),[4],-0.156
COCc1cc(C)nc(SCC(=O)NC(C)(C)C)c1C#N,cell viability (log2),[1],0.122
same,cell viability (log2),[2],0.0633
same,cell viability (log2),[3],0.0645
same,cell viability (log2),[4],-0.0386
O=C1N(c2ccccc2)c2ccccc2C1(Cc1ccncc1)Cc1ccncc1,cell viability (log2),[17],0.0704
same,cell viability (log2),[18],0.0498
same,cell viability (log2),[19],-0.0773 (active)
same,cell viability (log2),[20],0.0762
NC(=O)NCC(N)C(=O)O (stereo not given),cell viability (log2),[1],-0.0311
same,cell viability (log2),[2],0.00393
same,cell viability (log2),[3],0.0385
same,cell viability (log2),[4],0.0656
O=C(O)/C=C(/CC(=O)O)C(=O)O,cell viability (log2),[1],0.0822
same,cell viability (log2),[2],0.00778
same,cell viability (log2),[3],0.03
same,cell viability (log2),[4],0.0214
O=C1C=C(O)c2ccccc2C1=O,cell viability (log2),[1],0.0525
same,cell viability (log2),[2],-0.00535
same,cell viability (log2),[3],0.0828
same,cell viability (log2),[4],0.181
CCCCCCCCCCCCCCCC(=O)O[C@H](CC(=O)[O-])C[N+](C)(C)C,cell viability (log2),"0.025 µM, library screen: screen1, EWS-FLI1 expression: high (no doxycycline)",0.0342
same,cell viability (log2),"0.025 µM, library screen: screen1, EWS-FLI1 expression: low (doxycycline-induced shRNA knockdown)",0.0241
same,cell viability (log2),[1],0.194
same,cell viability (log2),[2],0.0339
same,cell viability (log2),[3],0.0599
same,cell viability (log2),[4],-0.023
same,cell viability (log2),"25 µM, library screen: screen1, EWS-FLI1 expression: high (no doxycycline)",-0.454 (active)
same,cell viability (log2),"25 µM, library screen: screen1, EWS-FLI1 expression: low (doxycycline-induced shRNA knockdown)",-0.672 (active)
CCCCCCCCCCCCCCCCCC(=O)OC(CC(=O)O)C[N+](C)(C)C (stereo not given),cell viability (log2),[1],0.12
same,cell viability (log2),[2],-0.0279
same,cell viability (log2),[17],0.206
same,cell viability (log2),[18],0.0207
same,cell viability (log2),[3],0.187
same,cell viability (log2),[4],0.0146
same,cell viability (log2),[19],0.154
same,cell viability (log2),[20],0.133
CCCCCCCCCCCCCCCC(=O)OC(CC(=O)[O-])C[N+](C)(C)C (stereo not given),cell viability (log2),[17],0.153
same,cell viability (log2),[18],0.133
same,cell viability (log2),[19],0.18
same,cell viability (log2),[20],0.0929
